According to PubChem BioAssay (NCI):
Values joined by “and” are separate entries in the source; they are usually repeats but may differ in a detail not shown here. Equal entries are not always repeated. This is part of a sample that, as a whole, favours compounds with a hit. Of some 83,000 tested, about 20% had one in any assay.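 Single-concentration screen, 48 h exposure, 96-well plates. Endpoint: percent growth. Below 10 = active.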 Active and inactive are the calls of the source.

Legend:
Assay in all cases: NCI-60 one-dose screen, 48 h (100 = growth as untreated, 0 = no growth, -100 = all killed)
Details in all cases: 10 µM unless noted
NCI-H226 lung = system: NCI-H226 lung
HOP-62 NSCLC = system: HOP-62 NSCLC
NCI-H460 lung = system: NCI-H460 lung
HOP-92 NSCLC = system: HOP-92 NSCLC
NCI-H522 lung = system: NCI-H522 lung
A549/ATCC NSCLC = system: A549/ATCC NSCLC
786-0 renal = system: 786-0 renal
COLO 205 colon = system: COLO 205 colon
NCI-H23 lung = system: NCI-H23 lung
NCI-H322M lung = system: NCI-H322M lung

Measured: growth

CC1(C)N=C(N)N=C(N)N1c1ccc(CCC(=O)Nc2ccc(S(=O)(=O)F)cc2)cc1
inactive: NCI-H226 lung 65.3% | HOP-62 NSCLC 47.1% | NCI-H460 lung 14.5% | HOP-92 NSCLC 70.8% | NCI-H522 lung 23.6% | A549/ATCC NSCLC 18.9% | 786-0 renal 21.3% | COLO 205 colon 28.8%

O=C1c2ccccc2C(=O)N1N1CC1c1ccccc1 (configuration not stated)
inactive: NCI-H23 lung 96.3% | NCI-H226 lung 102% | NCI-H322M lung 92.5% | HOP-62 NSCLC 111% | NCI-H460 lung 111% | NCI-H522 lung 85.9% | A549/ATCC NSCLC 98.8% | 786-0 renal 98.9% | COLO 205 colon 101%

CN1CCc2cc3c(cc2C1O)OCO3 (configuration not stated)
-48.6% (active) and 107% (inactive): NCI-H460 lung
-63.4% (active) and 109% (inactive): NCI-H522 lung
inactive: NCI-H23 lung 109% | NCI-H226 lung 36% and 105% | NCI-H322M lung 127% and 98.7% | HOP-62 NSCLC 103% and 99.1% | A549/ATCC NSCLC 96.2% and 106% | 786-0 renal 100% and 91.9% | COLO 205 colon 92.9% and 111%

CC1(C)C2CCC1(CS(=O)(=O)O)C(=O)C2 (configuration not stated)
inactive: NCI-H23 lung 108% and 105% | NCI-H226 lung 128% and 102% | NCI-H322M lung 90.2% and 99.1% | NCI-H460 lung 111% and 108% | HOP-92 NSCLC 66.9% and 99.9% | NCI-H522 lung 95.4% and 107% | A549/ATCC NSCLC 96.6% and 96.8% | 786-0 renal 101% and 98.8% | COLO 205 colon 92.9% and 132%

N#Cc1ccc(Cl)cc1
inactive: NCI-H23 lung 111% | NCI-H226 lung 109% | NCI-H322M lung 119% | HOP-62 NSCLC 105% | NCI-H460 lung 122% | A549/ATCC NSCLC 103% | 786-0 renal 108% | COLO 205 colon 117%

CC(Oc1ccc(-c2ccccc2)cc1)C(=O)O (configuration not stated)
inactive: NCI-H23 lung 106% | NCI-H226 lung 95.5% | NCI-H322M lung 102% | NCI-H460 lung 103% | NCI-H522 lung 99.8% | A549/ATCC NSCLC 96.5% | 786-0 renal 101% | COLO 205 colon 102%

CN1CCC2(CC1)C(C#N)C(=O)NC(=O)C2C#N (configuration not stated)
inactive: NCI-H226 lung 96.1% | HOP-62 NSCLC 94.3% | NCI-H460 lung 106% | HOP-92 NSCLC 109% | NCI-H522 lung 110% | A549/ATCC NSCLC 95.9% | 786-0 renal 104% | COLO 205 colon 109%

COCC1OC2OC3C(COC)OC(OC4C(COC)OC(OC5C(COC)OC(OC6C(COC)OC(OC7C(COC)OC(OC8C(COC)OC(OC1C(O)C2O)C(O)C8O)C(O)C7O)C(O)C6O)C(O)C5O)C(O)C4O)C(O)C3O (configuration not stated) (tested in a mixture with another compound)
inactive: NCI-H23 lung 102% | NCI-H226 lung 102% | NCI-H322M lung 134% | NCI-H460 lung 109% | NCI-H522 lung 109% | A549/ATCC NSCLC 109% | 786-0 renal 139% | COLO 205 colon 127%

C/C=C(/C)C(=O)O[C@H]1CC[C@@]2(C)[C@@H]3CC[C@H]4[C@]5(O)C[C@H](O)[C@@]6(O)[C@@H](CN7C[C@@H](C)CC[C@H]7[C@@]6(C)O)[C@]5(O)C[C@@]42O[C@@]13O
inactive: NCI-H23 lung 106% | NCI-H226 lung 102% | NCI-H322M lung 97.9% | NCI-H460 lung 110% | A549/ATCC NSCLC 94% | 786-0 renal 89.9% | COLO 205 colon 118%
active: HOP-62 NSCLC -56.5%

O=S(=O)(c1ccc(O)cc1)c1ccccc1O
inactive: NCI-H226 lung 104% | NCI-H322M lung 111% | HOP-62 NSCLC 101% | NCI-H460 lung 105% | HOP-92 NSCLC 100% | A549/ATCC NSCLC 112% | COLO 205 colon 112%

CCC(Br)(CC)C(=O)NC(N)=O
inactive: NCI-H23 lung 108% | NCI-H226 lung 96.4% | NCI-H322M lung 106% | NCI-H460 lung 103% | HOP-92 NSCLC 103% | NCI-H522 lung 105% | A549/ATCC NSCLC 104% | 786-0 renal 107% | COLO 205 colon 108%

Cc1c2ccncc2c(C)c2c1[nH]c1ccccc12
active: NCI-H23 lung -79.5% | NCI-H226 lung -0.884% | NCI-H322M lung -83.3% | NCI-H460 lung -69.2% | NCI-H522 lung -50.6% | A549/ATCC NSCLC -65.4% | 786-0 renal -95.9% | COLO 205 colon -87.1%

C[N+]12CCC34C5=CC(=O)C(=O)C=C5[N+]5(C)C(=O)CC6OCC=C(C1)C(CC32)C6C45 (configuration not stated)
inactive: NCI-H23 lung 117% | NCI-H226 lung 98.6% | NCI-H322M lung 98.5% | HOP-62 NSCLC 102% | NCI-H460 lung 105% | A549/ATCC NSCLC 106% | 786-0 renal 112% | COLO 205 colon 101%
